# Among all 63,000 compounds or so, about 1,100 (1.7%) were called active. The sample holds actives, similar compounds and a random draw of the others, so the mix is not that of the screen. Measured potencies and affinities stand elsewhere. Unmarked numbers belong to inactive results. No stated cut-off is given here; in the data, active means cytotoxicity above about 50%; inactive means the rest.
# Test: HPDE-C7 pancreatic duct cell viability loss – fluorescence, HTS (AID 430);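 further: cells exposed to compound for 48 hours before viability readout; 0% = vehicle and 100% = reference cytotoxic drug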
# Conditions: HPDE-C7 pancreatic duct cells viability, at 10 µM, active compounds read high
row,SMILES,cytotoxicity
1,COc1ccccc1NC(=O)N(Cc1ccco1)Cc1cc2ccc(C)c(C)c2[nH]c1=O,72.8% (active)
2,CN1CC2(Cc3c1ccc1ccccc31)C(=O)OC(C)(C)OC2=O,80.9% (active)
3,COCCOC(=O)c1[nH]c2c(c1C)C(=O)CC(c1ccccc1)C2 (centres undefined),50.6% (active)
4,CCSc1cc(C2C(C#N)=C(N)OC(C)=C2C(=O)OC)c(C)o1 (centres undefined),3.5%
5,O=C(CSc1n[nH]c(=O)[nH]c1=O)c1ccccc1,5%
6,CCCCn1c(CCC(=O)O)ccc1-c1cccs1,-30.1%
7,Cc1cccc(Nc2nc(N)nc(CN3CCN(c4ccccc4)CC3)n2)c1,-13.2%
8,O=C1c2ccccc2-c2ncnc3cccc1c23,0.7%
9,Cc1cc(N2CCN(C(=O)c3ccco3)CC2)n2nc(C)c(-c3ccc(Cl)cc3)c2n1,14.2%
10,CCOC(=O)CSc1nc2ccccc2c(=O)n1CCCCCC(=O)NCc1ccco1,-23.3%
11,Cc1ccc(C2(C(F)(F)F)NC(=O)N3CCN=C3S2)cc1 (centres undefined),81.6% (active)
12,CC1(C)Cc2c(C#N)c(SCCOc3ccccc3)nc(N3CCOCC3)c2CO1,59.4% (active)
13,C=CCn1c(SCC(=O)N2CCN(C(=O)c3ccco3)CC2)nc2sc(CC)cc2c1=O,-4.1%
14,CCOC(=O)c1ccc(NC(=O)CSc2nc3c(c(=O)n2C)SC(C)C3)cc1 (centres undefined),1.1%
15,O=C(Nc1ccc(F)cc1)N1CCN(C/C=C/c2ccccc2)CC1,11.6%
16,COc1ccc(-n2c(Cc3cccn3C)nnc2SCC(=O)Nc2cc(Cl)ccc2OC)cc1,-0.9%
17,CC(C)NC(=O)CN(C)S(=O)(=O)c1ccc(F)cc1,1.5%
18,O=S(=O)(Nc1nnc(-c2ccccc2)s1)c1ccc(Cl)cc1,8.8%
19,CCC(CC)C(=O)Nc1cc(=O)n(C)c(=O)n1C,-10.5%
20,COc1cccc(Oc2cn[nH]c2-c2ccc(O)cc2O)c1,36%
21,O=C1NC2(CCCCC2)N=C1c1ccccc1,-3%
22,CCOC(=O)c1sc(NCCNc2nc(C)c(C(=O)OCC)s2)nc1C,-1.3%

row,SMILES,cytotoxicity
1,COc1cccc(OCc2nc3ncc(Br)cc3[nH]2)c1,61.9% (active)
2,CCN(C(=O)CSc1nnc(Cn2nnc3ccccc32)o1)c1nc(-c2ccccc2)cs1,-7.6%
3,CCC(=O)N1c2ccccc2NC2=C(C(=O)CC(c3ccco3)C2)C1c1ccco1 (centres undefined),-3.7%
4,CC(=O)C1=C(C)OC(N)=C(C#N)C1c1ccco1 (centres undefined),-2.2%
5,Cc1ccc2nc(SCCC#N)nc(C)c2c1,-10.1%
6,COCCN(C(=O)Cc1cccs1)c1nnc(-c2cccnc2)s1,-0.4%
7,CCOc1cc(/C=N/n2cnnc2)ccc1OCC(=O)Nc1ccccc1OC,7.2%
8,Cc1nn(-c2ccccc2)c(C)c1C(=O)OC/C(O)=C(\C#N)c1nc2ccccc2[nH]1,7.4%
9,O=C(Nc1ccccc1C(F)(F)F)N1CCN(c2ccc3nnc(-c4ccc(F)cc4)n3n2)CC1,13.1%
10,Cc1ccccc1-n1c(SC/C(O)=C(\C#N)c2nc3ccccc3[nH]2)nnc1-c1ccncc1,-17.8%
11,c1csc(CSc2nc3ccccc3s2)c1,-16.5%
12,Cc1oc(C)c2c(=O)ccc3c(c12)OC(N)=C(C#N)C3c1ccccc1 (centres undefined),-51.8%
13,CCOC(=O)Cc1c(C)c2ccc(N(CC)CC)cc2oc1=O,-17.8%
14,CCCc1n[nH]c2c1C(=O)CC(C)(C)C2,1.7%
15,CCOC(=O)c1oc2ccc(S(=O)(=O)N3CCOCC3)cc2c1C,3.6%
16,CCCCCc1c(C)nc(Nc2nc(C)c3cc(OC)ccc3n2)[nH]c1=O,-0.5%
17,O=C(CC(SCCO)c1ccc2c(c1)OCO2)c1ccco1 (centres undefined),1.4%
18,COc1cc2c(=O)n(Cc3ccccc3)c(=O)n(CC(=O)NCc3ccco3)c2cc1OC,3.1%
19,COc1ccc(C(c2nnnn2CCc2ccccc2)N2CCN(C3CCCC3)CC2)cc1 (centres undefined),-6.9%
20,CC(C)C1N(S(=O)(=O)c2ccccc2)CCN1S(=O)(=O)c1ccccc1,2%
21,CCOC(=O)c1[nH]c(C)c(C(=O)N2CCc3ccccc32)c1C,58.8% (active)
22,Cc1cnc(NC(=O)CSc2ncc(-c3ccccc3)n2Cc2ccco2)s1,-1%

row,SMILES,cytotoxicity
1,CCc1cc(C(=O)COc2ccccc2F)c(O)cc1O,5.5%
2,CC1CCN(c2nc3ccccc3nc2C(C#N)S(=O)(=O)c2ccccc2)CC1 (centres undefined),12.4%
3,COC(=O)c1sc(N)c(C(=O)OC)c1COC(=O)c1c(C)noc1C,64.9% (active)
4,CC(C)=CC(=O)Nc1ccccc1Br,-7.7%
5,CC(C)Sc1nc(NCc2ccco2)c2c3c(sc2n1)COC(C)(C)C3,83.4% (active)
6,COC(=O)/C(=C1/Oc2cc(C)oc(=O)c2S1)C(F)(F)F,76.7% (active)
7,Cc1cccc(OCCCCCNCCO)c1,9.6%
8,CC(C)Cn1c(N)c(C(=O)NCC2CCCO2)c2nc3ccccc3nc21 (centres undefined),26.3%
9,CSc1nc(N)nc(SCC(=O)OC(C)C)c1C#N,-1.7%
10,Cc1ccc(C(=O)Nc2ncc(Cc3ccc(F)cc3)s2)o1,57.5% (active)
11,CCC(c1nnnn1Cc1ccco1)N(Cc1cc2cc(OC)ccc2[nH]c1=O)C1CCCCC1 (centres undefined),97.7% (active)
12,Cc1cccc(N2CCN(C(=O)C3CCCN(S(=O)(=O)c4c(C)noc4C)C3)CC2)c1C (centres undefined),-2%
13,CCn1c(=O)c(C(=O)Nc2cccnc2)c(O)c2ccccc21,15.8%
14,COc1ccc(C)cc1NC(=O)COCC(=O)O,-11.8%
15,CSc1nc(N2CCN(CCO)CC2)c2sc3nc(-c4ccco4)c4c(c3c2n1)CCC4,-8.6%
16,Cc1cc(C)n(-c2ccc(C(=O)NC(C)C)cc2)n1,-1%
17,CC(=O)N(CC(=O)Nc1nn(-c2ccccc2)nc1C(N)=O)Cc1ccccc1,-8.2%
18,N#Cc1c(N)nc2c(c1N)CC(=O)N2c1ccccc1-c1ccccc1,0.1%
19,Cc1ccc(S(=O)(=O)n2nc(OC(=O)c3c(-c4ccccc4Cl)noc3C)cc2N)cc1,79.3% (active)
20,O=C(Nc1nnc(-c2ccccc2Cl)o1)c1ccc(S(=O)(=O)N2CCCCCC2)cc1,53.6% (active)

# Reference: PubChem BioAssay AID430 (Sanford-Burnham Center for Chemical Genomics, 2006)
